SENP6 inh = blocks the human protease SENP6; AID 2599; inhibition, % at 10 µM; Q9GZR1; hit rate 1.8% among 330,000; Recombinant SENP6 catalytic domain, aminoluciferin luminescence;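 active means inhibition above about 50% at the single tested dose, limit read from the data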;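 further: plate controls were DMSO wells with enzyme for no effect and DMSO wells lacking enzyme for full effect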
SENP7 block = inhibitors of human SENP7 protease. inhibition, % at 5 µM. recombinant SENP7, Z-RLRGG-aminoluciferin luminescence, 40 min. hit rate 1.5% among 330,000. Q9BQF6;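 active means inhibition above about 50% at the single test dose, limit read from the data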;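 further: plate controls were DMSO with enzyme for no effect and no enzyme buffer wells for full effect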
SENP8 block-1 = blocks the human protease SENP8. Q96LD8. inhibition, % at 10 µM. hit rate 1.2% among 330,000. purified SENP8, Z-RLRGG-aminoluciferin cleavage, luminescence; in the data active means inhibition above about 50%
Platelet DG rel = platelet dense granule release activity | human platelet-rich plasma, SFLLRN dense granule ATP release, luminescence | inhibition, %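 (compounds screened at 7.5 µM in platelet-rich plasma)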 | hit rate 0.22% among 300,000 | AID 1663;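 active means mean replicate score, as percent of positive control, at or above 50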
SENP8 block-2 = inhibitors of human SENP8 protease; Q96LD8; recombinant SENP8, Nedd8 substrate fluorescence; inhibition, % at 20 µM; hit rate 0.64% among 360,000; in the data active means inhibition mostly above about 40%, no sharp cut-off; inactive means mostly below about 27%
SENP8 conf = human SENP8 inhibition, confirmed. inhibition, % at 12.5 µM. AID 488912. shares compounds with SENP7 block. Recombinant SENP8, Z-RLRGG-aminoluciferin luminescence, 60 min. hit rate 40% among 6,200;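 active means mean inhibition across replicates above about 50%, limit read from the data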
SENP6 conf = confirmation of human SENP6 protease inhibitors. shares compounds with SENP7 block. recombinant SENP6, Z-RLRGG-aminoluciferin luminescence. inhibition, % at 12.5 µM. hit rate 58% among 6,200. AID 488915
SENP7 confirm = confirmation of human SENP7 protease inhibitors; inhibition, % at 12.5 µM; recombinant SENP7, Z-RLRGG-aminoluciferin luminescence, 40 min; shares compounds with SENP7 block; hit rate 69% among 6,200
Casp3 select = inhibits human caspase-3 in SENP selectivity test. inhibition, % at 12.5 µM. hit rate 60% among 6,200. shares compounds with SENP7 block. purified caspase-3, Z-DEVD-aminoluciferin luminescence, 60 min;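 active means mean inhibition above about 50%, limit read from the data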;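 further: plate controls were enzyme with DMSO for no effect and wells without caspase-3 for full effect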
SENP luc ctr = counter-screen for SENP inhibitors: luminescence interference; inhibition, % at 12.5 µM; hit rate 39% among 6,200; Pre-incubated SENP8/Z-RLRGG-aminoluciferin, luciferase luminescence interference; AID 488919; shares compounds with SENP7 block;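 active means mean inhibition above about 50% when retested at one dose, limit read from the data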;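 further: plate controls were DMSO wells with completed reaction for no effect and substrate without enzyme for full effect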
Starred values were filed as active, the others as inactive; nt = no result given. Most compounds without a hit are left out; they make up all but 2.4% or so of the library.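 How the source made its calls, unless noted: active means mean inhibition above about 50% in the one-dose retest (limit read from the data); inactive means the rest.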

SMILES	SENP6 inh	SENP7 block	SENP8 block-1	Platelet DG rel	SENP8 block-2	SENP8 conf	SENP6 conf	SENP7 confirm	Casp3 select	SENP luc ctr
Cc1ccccc1/C=C\c1nc2ccccc2c(=O)[nH]1	76*	85*	69*	6	-74	15	24	62*	25	-4
CCSc1nsc(NC(=O)Nc2ccccc2F)n1	65*	50	36	-1	11	28	42	79*	48	15
Cc1ccc(NC(=O)N[C@H](C(=O)O)C(C)C)c(C)c1	-6	3	7	11	14	nt	nt	nt	nt	nt
CC(C)Oc1ccc(S(=O)(=O)N2CCOCC2)cc1NC(=O)CN1C(=O)NC2(CCCC2)C1=O	-11	0	-6	2	5	nt	nt	nt	nt	nt
Nc1ccc(-n2ccnc2)cc1	-1	1	-3	-2	18	nt	nt	nt	nt	nt
c1ccc(COc2ccc(OCCCn3cncn3)cc2)cc1	73*	77*	52*	24	24	74*	73*	89*	77*	74*
O=C(CCN1C(=O)/C(=C\c2ccccc2F)SC1=S)Nc1ccc(C(=O)O)c(O)c1	66*	12	64*	-3	10	78*	73*	67*	12	52*
CCCCOc1ccc(C(=O)NCC(=O)N2CC(C)CC(C)C2)cc1 (configuration not stated)	15	-3	7	nt	9	nt	nt	nt	nt	nt
COc1ccc(NC(=O)c2ocnc2C)cc1OC	-1	-3	-16	2	12	nt	nt	nt	nt	nt
COc1cccc(C(=O)Nc2nc(C)cs2)c1	52*	42	17	-2	15	31	32	72*	69*	50*
O=C(/C=C/c1ccc(Cl)cc1)NC(=S)Nc1ccccc1C(=O)O	-10	9	5	-2	-2	nt	nt	nt	nt	nt
COC(=O)C(C)Oc1ccc2cc(-c3ccccc3)c(=O)oc2c1 (configuration not stated)	5	-2	-15	10	-341	nt	nt	nt	nt	nt
CC(=O)Nc1ccc(C(=O)COC(=O)C2CCCCC2)c(F)c1	78*	58*	57*	nt	1	10	46	80*	43	9
Cc1nn(C(=O)c2ccc3c(c2)OCO3)c(N)c1-c1ccccc1	83*	65*	59*	11	8	5	78*	96*	68*	37
COc1ccc(CNC(=O)C2CCC(CNS(=O)(=O)c3ccc(C)cc3)CC2)cc1 (configuration not stated)	28	-1	6	3	16	nt	nt	nt	nt	nt
Cc1ccc(NC(=O)c2cccc3cccnc23)cc1	54*	28	30	7	16	50*	45	72*	32	30
CCOC(=O)c1ccc(N2NC(=O)/C(=C/c3ccc(OC(=O)c4ccco4)c(OC)c3)C2=O)cc1	-18	-1	-12	20	nt	nt	nt	nt	nt	nt
COc1ccc(Br)cc1-c1noc(-c2ccncc2)n1	4	1	-2	11	21	nt	nt	nt	nt	nt
COc1ccc(NC(=O)/C(=C/c2ccc3c(c2)OCO3)NC(C)=O)cc1	1	9	1	-6	5	nt	nt	nt	nt	nt
CNC(=O)c1ccsc1NC(=O)c1ccc2c(c1)CCCC2	59*	54*	38	1	-200	60*	60*	82*	32	22
c1ccc(-c2nnc(-c3ccccc3)o2)cc1	87*	92*	79*	3	12	72*	82*	96*	88*	66*
O=[N+]([O-])c1ccc(/C=C/c2ccc3ccccc3n2)cc1	93*	94*	91*	41	4	64*	78*	94*	78*	14
CC1CCCN(C2=C(Cl)C(=O)N(c3cccc(Cl)c3)C2=O)C1 (configuration not stated)	12	-1	2	-3	18	nt	nt	nt	nt	nt
Cc1cccc2cc(-c3nc4ccc(C(=O)O)cc4[nH]3)c(=O)oc12	88*	86*	86*	11	-282	94*	94*	100*	98*	56*

Bioassay records from PubChem.
